Experimental data reported in ChEMBL document CHEMBL4513139, “CO-ADD screening of University of Strathclyde (UK) compounds”.
Measured potencies and affinities stand elsewhere.

Key:
[1] = system: Staphylococcus aureus; conditions: Concentration 32 ug.mL-1; ASSAY_TEST Inhibition of Bacterial Growth; detection method Absorption (OD600); MEDIA CAMHB; plate type 384well; NBS; CORNING #3640; time 18 hr
[2] = system: Escherichia coli; conditions: Concentration 32 ug.mL-1; ASSAY_TEST Inhibition of Bacterial Growth; detection method Absorption (OD600); MEDIA CAMHB; plate type 384well; NBS; CORNING #3640; time 18 hr

COc1cccc(C(=N)Nc2cc(C(=O)Nc3cc(C(=O)Nc4cc(C(=O)NCCCN5CCOCC5)n(C)c4)n(C)c3)n(C)c2)c1.O=C(O)C(F)(F)F.O=C(O)C(F)(F)F
Inhibition [1]: 26.72% | Inhibition [2]: -6.36%

Cc1ncc(CNc2ccccc2F)c(N)n1
Inhibition [1]: 17.82% | Inhibition [2]: -3.65%

Cc1ncc(Cn2cc(CCCN)nn2)c(N)n1.Cl
Inhibition [1]: 14.19% | Inhibition [2]: -28.01%

COc1cccc(C(=N)Nc2cc(C(=O)Nc3cc(C(=O)Nc4cn(CCCN(C)C)cn4)n(C)c3)n(C)c2)c1.O=C(O)C(F)(F)F.O=C(O)C(F)(F)F
Inhibition [1]: 18.77% | Inhibition [2]: -11.88%

Cc1ncc(CNc2ccc(C(F)(F)F)cc2)c(N)n1
Inhibition [1]: -6.95% | Inhibition [2]: -11.04%

CC(C)CCc1sc(N)nc1C(=O)Nc1cc(C(=O)Nc2cc(C(=O)NCCN3CCOCC3)n(C)c2)n(C)c1.O=C(O)C(F)(F)F
Inhibition [1]: 26.32% | Inhibition [2]: -8.65%

Cc1ncc(Cn2cc(CC(N)C(=O)O)nn2)c(N)n1.Cl (stereo not drawn)
Inhibition [1]: -6.04% | Inhibition [2]: -16.87%

CC(C)c1sc(N)nc1C(=O)Nc1cc(C(=O)Nc2cc(C(=O)NCCN3CCOCC3)n(C)c2)n(C)c1.O=C(O)C(F)(F)F
Inhibition [1]: 1.1% | Inhibition [2]: -18.06%

COc1cccc(C(=O)Nc2cc(C(=O)Nc3cc(C(=O)Nc4cn(CCCN(C)C)cn4)n(C)c3)n(C)c2)c1.O=C(O)C(F)(F)F
Inhibition [1]: 20.04% | Inhibition [2]: -11.39%

CC(C)CCc1sc(NC(=O)c2cc(NC(=O)c3ccc(/C=C/c4cc5ccccc5nc4Cl)cc3)cn2C)nc1C(=O)NCCN1CCOCC1.O=C(O)C(F)(F)F
Inhibition [1]: 1.02% | Inhibition [2]: -19.26%

Cc1ncc(Cn2cc(CCCO)nn2)c(N)n1
Inhibition [1]: 13.2% | Inhibition [2]: -17.2%

Cc1ncc(Cn2cc(CO)nn2)c(N)n1
Inhibition [1]: 15.8% | Inhibition [2]: -17.13%

Cc1ncc(Cn2cc(CCCCO)nn2)c(N)n1
Inhibition [1]: 1.62% | Inhibition [2]: -20.02%

Cn1cc(NC(=O)c2cc(NC(=O)c3sc(N)nc3C(F)(F)F)cn2C)cc1C(=O)NCCC(=N)N.O=C(O)C(F)(F)F
Inhibition [1]: -17.29% | Inhibition [2]: -25.01%

CC(C)c1sc(NC(=O)c2cc(NC(=O)c3cc(NC(=O)c4cnc(Cl)c(Cl)c4)cn3C)cn2C)nc1C(=O)NCCCN(C)C.O=C(O)C(F)(F)F
Inhibition [1]: 50.09% | Inhibition [2]: -19.66%

COc1ccc(/C=C(/C(=O)Nc2cc(C(=O)Nc3cc(C(=O)NCCCN(C)C)n(C)c3)n(C)c2)c2ccc(OC)cc2)cc1.O=C(O)C(F)(F)F
Inhibition [1]: 49.85% | Inhibition [2]: -8.57%

CC(C)CCc1sc(NC(=O)c2cc(NC(=O)c3cc(NC(=O)c4ccc(C(=O)O)cc4)cn3C)cn2C)nc1C(=O)NCCCN(C)C.O=C(O)C(F)(F)F
Inhibition [1]: 8.57% | Inhibition [2]: -17.53%

CN(C)CCCNC(=O)c1cc(NC(=O)c2cc(NC(=O)c3cc(NC(=N)c4ccccc4)cn3C)cn2C)cn1C.O=C(O)C(F)(F)F.O=C(O)C(F)(F)F
Inhibition [1]: 0.44% | Inhibition [2]: -15.33%

CC(=O)N(C(C)=O)c1cc(C(=O)Nc2cc(C(=O)NCCC(=N)N)n(C)c2)n(C)c1.O=C(O)C(F)(F)F
Inhibition [1]: 98.15% | Inhibition [2]: 6.79%

CC(C)c1sc(N)nc1C(=O)Nc1cc(C(=O)NCCN2CCOCC2)n(C)c1.O=C(O)C(F)(F)F
Inhibition [1]: 4.82% | Inhibition [2]: -3.07%

Cc1ncc(CNc2cccc(F)c2)c(N)n1
Inhibition [1]: 13.69% | Inhibition [2]: 3.54%

Cc1ncc(Cn2cc(CCO)nn2)c(N)n1
Inhibition [1]: 21.55% | Inhibition [2]: -15.62%

COCCOC1CCN(C(=O)c2cc(NC(=O)c3cc(NC(=O)c4ccc(/C=C/c5ccc(OC)cc5)cc4)cn3C)cn2C)CC1.O=S(=O)(O)O
Inhibition [1]: 99.55% | Inhibition [2]: 96.85%

CCOC(=O)CCC(NC(=O)c1ccc(NCc2cn(Cc3cnc(C)nc3N)nn2)cc1)C(=O)OCC (stereo not drawn)
Inhibition [1]: -1.1% | Inhibition [2]: -21.48%

Cn1cc(NC(=O)c2cc(NC(=O)CCC(=O)O)cn2C)cc1C(=O)NCCN1CCOCC1.O=C(O)C(F)(F)F
Inhibition [1]: -10.46% | Inhibition [2]: -3.43%

CC(=N)Nc1cc(C(=O)Nc2cc(C(=O)Nc3cc(C(=O)NCCN4CCOCC4)n(C)c3)n(C)c2)n(C)c1.O=C(O)C(F)(F)F.O=C(O)C(F)(F)F
Inhibition [1]: 23.57% | Inhibition [2]: -8.61%

CC(=O)Nc1cc(C(=O)Nc2cc(C(=O)Nc3cc(C(=O)NCCCN(C)C)n(C)c3)n(C)c2)n(C)c1.O=C(O)C(F)(F)F
Inhibition [1]: 20.29% | Inhibition [2]: -5.37%

CCOC(=O)c1cc(NC(=O)c2cc(NC(=O)c3sc(N)nc3C(F)(F)F)cn2C)cn1C
Inhibition [1]: 23.52% | Inhibition [2]: -5.76%

COC(=O)CCC(=O)Nc1cc(C(=O)Nc2cc(C(=O)NCCN3CCOCC3)n(C)c2)n(C)c1.O=C(O)C(F)(F)F
Inhibition [1]: 3.68% | Inhibition [2]: -5.38%

Cc1ccc(S(=O)(=O)NCCc2cn(Cc3cnc(C)nc3N)nn2)cc1
Inhibition [1]: 16.06% | Inhibition [2]: -13.92%

COC(=O)c1ccc(C(=O)Nc2cc(C(=O)Nc3cc(C(=O)NCCC(=N)N)n(C)c3)n(C)c2)cc1.O=C(O)C(F)(F)F
Inhibition [1]: 12.34% | Inhibition [2]: -18.97%

COc1ccc(CC(=O)Nc2cc(C(=O)Nc3cc(C(=O)Nc4cn(CCCN(C)C)cn4)n(C)c3)n(C)c2)cc1.O=C(O)C(F)(F)F
Inhibition [1]: 6.27% | Inhibition [2]: -5.32%

COC(=O)c1ccc(C(=O)Nc2cc(C(=O)Nc3cc(C(=O)NCCCN(C)C)n(C)c3)n(C)c2)cc1.O=C(O)C(F)(F)F
Inhibition [1]: -1.58% | Inhibition [2]: -9.36%

CC(C)CCc1sc(NC(=O)c2cc(NC(=O)c3ccc(/C=C/c4cc5ccccc5nc4On4nnc5ccccc54)cc3)cn2C)nc1C(=O)NCCN1CCOCC1.O=C(O)C(F)(F)F
Inhibition [1]: -16.43% | Inhibition [2]: -13.53%
